Here are results for 14 compounds from ChEMBL document CHEMBL3433997, “St. Jude Leishmania screening dataset” (2016).

Format in all cases: functional
Test [1] has as its target Solute carrier family 2, facilitated glucose transporter member 1 (Homo sapiens) (UniProt P11166). The test can be described thus: ST_JUDE_LEISH: Cytotoxicity at 2uM final concentration against transgenic Leishmania Mexicana promastigotes LmGLUT1 that are glucose transport deficient and complemented with the human glucose transporter GLUT1. Activity is measured by DNA content using SYBR green in vitro.

The target in test [2] is Hexose transporter 1 (Plasmodium falciparum) (UniProt O97467). The experiment in a line: ST_JUDE_LEISH: Cytotoxicity at 2uM final concentration against transgenic Leishmania Mexicana promastigotes LmPfHT that are glucose transport deficient and complemented with the Plasmodium falciparum hexose transporter. Activity is measured by DNA content using SYBR green in vitro.
Test [3] addresses Glucose transporter (Leishmania mexicana) (UniProt O61059). The test can be described thus: ST_JUDE_LEISH: Cytotoxicity at 2uM final concentration against transgenic Leishmania Mexicana promastigotes LmGT2 that are glucose transport deficient and complemented with the L. Mexicana glucose transporter 2. Activity is measured by DNA content using SYBR green in vitro.

Chain of Solute carrier family 2, facilitated glucose transporter member 1 (Homo sapiens) (P11166 whole entry): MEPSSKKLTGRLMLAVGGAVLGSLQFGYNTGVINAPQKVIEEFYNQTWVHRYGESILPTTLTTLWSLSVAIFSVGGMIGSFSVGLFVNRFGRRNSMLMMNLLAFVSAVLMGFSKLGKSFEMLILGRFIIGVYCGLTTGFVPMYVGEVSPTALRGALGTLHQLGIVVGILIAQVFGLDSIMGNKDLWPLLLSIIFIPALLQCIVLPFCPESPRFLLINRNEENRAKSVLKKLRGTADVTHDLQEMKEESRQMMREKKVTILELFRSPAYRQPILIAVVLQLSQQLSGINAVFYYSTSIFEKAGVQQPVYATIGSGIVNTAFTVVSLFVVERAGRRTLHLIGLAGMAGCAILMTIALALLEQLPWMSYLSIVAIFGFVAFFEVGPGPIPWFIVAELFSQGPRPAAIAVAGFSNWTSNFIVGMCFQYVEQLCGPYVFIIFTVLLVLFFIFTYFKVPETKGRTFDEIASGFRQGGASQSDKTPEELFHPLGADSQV

The term inhibition denotes the relative decrease from the control value, in per cent. On to `CN(C)c1cc(NC(=O)Nc2ccc(SC(F)(F)F)cc2)c2ccccc2n1`, for which the inhibition in test [1] is -0.23%; in test [2] it was 0.11%; in test [3], 0.58%.
For `COc1ccc2nccc([C@@H](O)CN3CCC(NC(=O)COc4nc(SCc5ccc(F)cc5)nc5c4CCC5)CC3)c2c1` the same measures were 1.06%, 0.81% and -3.16%.
For `Cc1nn(-c2ccccc2)c2nc(-c3ccccc3)cc(C(=O)N3CCOCC3)c12`, in that order: 1.26%, 0.16% and -2.24%.
For `CCCCCOc1ccc(N2C(N)=NC(N)=NC2(C)C)cc1`, the inhibition stood at 2.39% in test [1], 2.59% in test [2] and 2.5% in test [3].
For `CC(=O)CCc1ccc(OCCN(Cc2ccccc2C(F)(F)F)c2ccc(C#N)c(C(F)(F)F)c2)cc1` the same measures were 3.66%, 4.24% and 2.73%.
As for `Cc1cccc2nc(-c3ccc(-c4cccc(CN5CCC(C(N)=O)CC5)c4)cc3)[nH]c12`, the inhibition was 0.21% in test [1], -0.52% in test [2] and -1.72% in test [3].
For `COc1ccc2[nH]c(C)cc(=NN=Cc3cc(C)ccc3O)c2c1`, in that order: 13.1%, 11.2% and 8.77%.
For `COc1cccc2cc(C(=O)N[C@@H](CC(C)C)C(=O)N[C@H](C=NN3CC(=O)NC3=O)CC(C)C)oc12` the same measures were 2.8%, 3.84% and 2.23%.
`Brc1ccc(Nc2nc(NCc3ccccc3)c3ccccc3n2)cc1`: the inhibition is 22.6% in test [1], 16.5% in test [2] and 6.03% in test [3].
For `CC(Oc1ccc(Cl)cc1)C(=O)N(C)C1CCN(CCCCCNC(=O)/C=C/c2ccc(Cl)c(Cl)c2)CC1` (configuration not stated), in that order: 1.06%, 3.1% and 1.95%.
For `Cc1cc(NC(=O)c2cccs2)ccc1OC1CCN(Cc2ccc(F)cc2)C1` (configuration not stated), in that order: 0.09%, 0.19% and 1.92%.
For `FC(F)(F)c1ccc2[nH]c(-c3ccc(-c4cccc(CNCc5ccccc5)c4)cc3)nc2c1`, in that order: 7.1%, 4.87% and 7.33%.
Take `CCCCCCCc1c(C)[nH]c2ccc(F)cc2c1=O`: the inhibition in test [1] is -0.05%; in test [2], 0.32%; in test [3], -0.32%.
For `CCc1cn2c3c(cc(C(=O)N[C@@H](Cc4ccccc4)[C@H](O)CNCc4ccccc4C)cc13)N(C)S(=O)(=O)CC2`, the inhibition in test [1] worked out at 3.43%; in test [2], 2.3%; in test [3], 1.96%.
